This note sets out measurements from PubChem BioAssay AID1159614 (National Center for Advancing Translational Sciences (NCATS), 2016).

In all, about 45,000 compounds went through this assay and about 65 (0.1%) were called active. Entries that show only a call come without a potency. The sample holds actives, similar compounds and a random draw of the others, so the mix is not that of the screen. The call rests on the fitted dose curve; in most records, active means well fitted activation curve with a large enough effect; inconclusive means small, poorly fitted or top-dose-only effect; inactive means no such curve, though single readings can be large or run the other way.

Chain of Galactocerebrosidase (Homo sapiens) (P54803 whole entry G286D): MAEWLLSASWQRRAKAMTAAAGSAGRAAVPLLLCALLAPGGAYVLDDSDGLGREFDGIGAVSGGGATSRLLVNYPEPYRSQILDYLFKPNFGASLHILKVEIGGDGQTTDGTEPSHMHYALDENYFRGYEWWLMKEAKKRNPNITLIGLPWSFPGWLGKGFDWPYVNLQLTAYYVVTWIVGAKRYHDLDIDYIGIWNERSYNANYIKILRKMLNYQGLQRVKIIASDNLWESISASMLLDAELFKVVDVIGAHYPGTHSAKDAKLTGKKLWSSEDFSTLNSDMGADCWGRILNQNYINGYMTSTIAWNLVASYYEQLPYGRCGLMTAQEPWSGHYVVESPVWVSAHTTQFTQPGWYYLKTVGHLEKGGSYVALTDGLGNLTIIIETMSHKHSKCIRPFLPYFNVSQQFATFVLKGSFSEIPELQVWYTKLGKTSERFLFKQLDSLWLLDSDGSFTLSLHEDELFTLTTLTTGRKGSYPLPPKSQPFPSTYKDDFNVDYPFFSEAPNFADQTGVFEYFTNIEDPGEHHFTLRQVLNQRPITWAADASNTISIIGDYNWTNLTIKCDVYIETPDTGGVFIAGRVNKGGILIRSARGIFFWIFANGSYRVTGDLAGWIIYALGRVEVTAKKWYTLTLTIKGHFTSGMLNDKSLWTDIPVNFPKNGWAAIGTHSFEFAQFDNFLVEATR

The target in the assay is Galactocerebrosidase (Homo sapiens) (UniProt P54803). Briefly: A Novel Cell-Based Assay to Identify Small Molecules for B -Galactocerebrosidase. Further: nearly all actives have a fitted effect of over 65% in size. The note with it: 145M-Twi-hGALC-G270D cells (Twitcher mouse brain line with human GALC G270D), HMU-beta-Gal fluorescence, 48 h; series mostly up to 57.5 µM. The source says:
Lysosomal storage diseases (LSDs) are caused by genetic mutations in genes encoding proteins important for normal lysosomal function. Globoid cell leukodystrophy (GLD), mostly known as Krabbe disease, is a prototype of the neurological LSDs caused by deficiency of beta-galactocerebrosidase (GALC). In brain specimens of GLD patients, psychosine levels are substantially elevated. At elevated concentrations, psychosine becomes cytotoxic to neuronal cells, particularly to oligodendrocytes (OLG), neural cells responsible for myelin formation. Therefore, the biochemical disturbances in GLD are manifested by different degrees of brain demyelination resulting in a broad spectrum of neurological manifestations. Most of the FDA-approved therapies are based on enzyme replacement therapeutic (ERT) agents, which treat non-neurological symptoms of Gaucher disease, Fabry disease, few mucopolysaccharidoses and Pompe disease. Unfortunately, in GLD, a primarily neurological LSD, ERT agents, as large molecular weight molecules unable to cross the blood-brain barrier, which makes this an inefficacious therapeutic approach. In GLD, increasing the residual GALC activity just above the critical threshold (~10% of wild type enzymatic activity), the cytotoxic levels of psychosine will be reduced, avoiding the OLGs apoptosis and the subsequent demyelination process. This will translate in disease stabilization and amelioration of GLD patient symptoms.
A cell-based assay in 1,536-well plate format was developed to implement a quantitative high-throughput screening (qHTS) assay using GLD-disease relevant cells to identify small molecules that produce enhancements of the residual enzymatic activity levels of mutants GALC found and prevalent in GLD patients. Compounds that are active may therefore have some therapeutic application for GLD. After the treatment of live cells for a determined period, using a fluorescent GALC specific substrate, the mutant residual GALC activity is measured. This cell-based qTHS assay was used to screen part of the MLPCN library for small molecule able to increase the mutant GALC enzymatic activity. In this assay, increased fluorescent signal corresponds to enhanced levels of mutant GALC residual enzymatic activity. Activation is the desired outcome for this assay.
NIH Chemical Genomics Center [NCGC]
NIH Molecular Libraries Probe Centers Network [MLPCN]
Assay Submitter (PI): Gustavo Maegawa MD,PhD, University of Florida, Gainesville, FL
2)#Two cell lines were established for the assay: 145M-Twi-hGALC-G270D (brain-derived Twitcher cell line stably expressing human GALC-G270D) and 145M-Twi-hGALC-WT (same 145M-Twi stably expressing human GALC wild type). The Twitcher is the murine C57B/6 model for GLD with naturally occurring homozygous nonsense GALC mutation. The 145M-Twi cell line was established at Maegawa lab (Ribbens J et al 2014).
a.#Media: DMEM/F12 (1:1) with 10% fetal bovine-serum (FBS) with penicillin/streptomycin (PS-1X - 100 I.U./mL of penicillin+100 ug/mL of streptomycin).
b.#The 6-Hexadecanoylamino-4-methylumbelliferyl-b-D-galactoside (HMU-B-gal) substrate was prepared as per Wiederschain et al 1992. Using 20-mL borosilicate tubes, 2.20 mg of HMU-b-Gal was added in each tube to prepare substrate-film with a final air-nitrogen stream evaporation to remove all diluent solvents.
c.#The HMUb-Gal substrate buffer consists of 0.2 M Na2HPO4 (sodium phosphate dibasic)/ 0.1 M Citric Acid with the pH adjusted to 5.2 using HCl. Sodium Azide at 0.02% and Sodium Taurocholate (NaTC) at 1 mg/mL were added to this substrate buffer.
d.#The HMU-b-Gal stopping buffer consist of 0.5 M NaHCO3 (sodium bicarbonate) /0.5 M Na2CO3 (sodium carbonate). […] Triton X-100 at 0.25% was added.
4)#Preparation of HMU-b-Gal substrate tubes
Adding 18.6 mL of the HMUb-Gal substrate buffer to each 20-mL tube (2.20 mg of HMU-b-Gal) will reach a concentration of 0.2 mM. Vortex well the tube until the solution is fully homogenized (clear cloudy solution). […]
On to `Cc1cccc(CC(=O)N2CC(=O)Nc3ccc(F)cc3C2c2ccccc2)c1` (stereo not given), for which the Potency result is “inactive”.

With `Cc1cccc(Cn2c(SCc3ccc(C(=O)N4CCC(C)CC4)cc3)nc3ccncc32)c1`, the Potency result was “inactive”. Regarding `CCc1cccc(C)c1NS(=O)(=O)c1c(C)nc2sccn2c1=O`, the Potency entry is “inactive”. Take `Cc1ccccc1OCC(=O)Nc1c(C(=O)Nc2ccccc2F)oc2ccccc12`: the Potency entry is “inactive”. The value for `CCOc1cc(C(=O)Nc2nnc3n2CCS3)cc(OCC)c1OCC` was “inactive”.

As to `Cc1cc(NS(=O)(=O)c2ccc3oc(=O)c4ncn(C)c4c3c2)ccc1Br`, the Potency entry is “inactive”. On to `CC1CCCN(c2cc3c(cc2F)c(=O)c(S(=O)(=O)c2cccc(Cl)c2)cn3Cc2ccccc2)C1` (stereo not given), for which the Potency result was “inactive”. Regarding `Cc1cccc(OCCSc2nc3ccccc3n2CC(=O)N2CCCCC2)c1C`, the Potency entry was “inactive”. As for `CCCc1nn2c(=O)cc(COC(=O)c3ccc(NC(=O)C(C)Oc4ccccc4)cc3)nc2s1` (stereo not given), the Potency result is “inactive”. The value for `CCCSc1nc2sc3c(c2c(=O)n1-c1cccc(Br)c1)CC(C)(C)OC3` was “inactive”; that for `Cc1nn(C(C)C(=O)Nc2ccc(C(C)C)cc2)c(=O)c2c1sc1ccccc12` (stereo not given) was “inactive”. As to `O=C(NC1CC(=O)N(c2ccc(F)cc2)C1)c1ccc(S(=O)(=O)N2CCCC2)cc1` (stereo not given), the Potency result was “inactive”.

Regarding `O=C(NC1CCN(Cc2ccccc2)CC1)c1ccc(Cn2c(=O)c3ccccc3n(Cc3cccc(F)c3)c2=O)cc1`, the Potency entry is “inactive”.

With `Cc1ccc(N(CC(=O)NCC(C)c2ccccc2)S(=O)(=O)N(C)C)cc1` (stereo not given), the Potency entry was “inactive”.

For the compound `CCc1cc2c(cc3c(=O)n(CC(=O)NCCc4ccc(OC)c(OC)c4)ncn32)s1`, the Potency entry is “inactive”.

Consider `C=Cc1ccc(Cn2c(C(=O)OC)cc3sc(C)cc32)cc1`, for which the Potency entry is “inactive”.

For `COc1ccc(CCNC(=O)Cn2c(=O)n(-c3ccccc3)c(=O)c3c(C)c(C)sc32)cc1OC`, the Potency entry is “inactive”. For `Cc1nn(C)c2c1c(C(F)(F)F)cc(=O)n2C(C)C(=O)NCc1ccc(Cl)cc1` (stereo not given), the Potency result was “inactive”. Turning to `O=C(Nc1ccc(S(=O)(=O)N2CCC(c3nc4ccccc4s3)CC2)cc1)c1ccccc1F`, the Potency entry is “inactive”. Regarding `Cc1cc(C)c(NC(=O)CSc2nc3nccnc3c(=O)n2CCc2c[nH]c3ccccc23)c(C)c1`, the Potency result is “inactive”. The value for `O=C(CSc1nc(Nc2ccc(F)c(F)c2)c2ccccc2n1)c1ccc(Cl)cc1` was “inactive”; that for `CCn1c2c(c(=O)n3ncc(C(=O)N4CCN(c5ccccc5)CC4)c13)CN(Cc1ccc(OC)cc1)CC2` was “inactive”; that for `CC(=O)Nc1c(C)nn(-c2ccccc2)c1N1CCC(C(=O)Nc2cc(Cl)ccc2C)CC1` was “inactive”. The value for `Cc1cc(C)c(-c2n[nH]c3c2C(c2ccccc2F)N(CCO)C3=O)c(O)c1` (stereo not given) was “inactive”; that for `Cc1ccc(C)c(CN2C(=O)c3ccccc3S(=O)c3ccc(C(=O)N4CCOCC4)cc32)c1` (stereo not given) was “inactive”. Take `COc1ccc(-n2ccn(CC(=O)Nc3ccc(C)c(C)c3)c(=O)c2=O)cc1OC`: the Potency entry was “inactive”. Consider `CCOCCCn1c(SCC(=O)Nc2ccc(CC)cc2)nc2ccccc2c1=O`, for which the Potency result was “inactive”. For `CCNC(=O)c1cc2n(n1)CCCN(Cc1ccc(C)cc1)C2=O`, the Potency result was “inactive”. The value for `COc1ccccc1CN1CCC(CNC(=O)c2cnn(-c3cccc(Cl)c3)c2C2CCN(C(=O)OC(C)(C)C)CC2)CC1` was “inactive”.

`CCOC(=O)c1c(-c2ccc(OC)cc2)oc2ccc(OCc3ccc(C(=O)OC)cc3)cc12`: the Potency entry was “inactive”. In the case of `O=C(O)c1ccc2c(c1)N(Cc1ccc(F)cc1)C(=O)c1ccccc1S2=O` (stereo not given) it was “inactive”.

Consider `Cc1cccc(NC(=O)c2nnn(CC(=O)Nc3ccc(C(C)C)cc3)c2N)c1C`, for which the Potency entry was “inactive”. With `Cc1cccn2c(=O)c(C(=O)NC(C)c3ccccc3)cnc12` (stereo not given), the Potency result was “inactive”. For `COc1ccc2cc(CNc3ccc(OC)c(OC)c3)c(=O)n(CC(=O)Nc3ccccc3F)c2c1`, the Potency result was “inactive”. In the case of `Cc1ccc(OCCn2c(CNc3ccccc3C)nc3ccccc32)cc1` it was “inactive”. On to `COc1cccc2c1cc1c(=O)n(CC(=O)N3CCN(c4cccc(Cl)c4)CC3)nc(C)n12`, for which the Potency result is “inactive”. Consider `COc1cc(Cl)c(NC(=O)C(NS(=O)(=O)c2cccs2)C(C)C)c(OC)c1` (stereo not given), for which the Potency result is “inactive”. As for `Brc1ccc2c(c1)NC(c1cccnc1)=NC(c1ccccc1)=N2`, the Potency entry was “inactive”.

`CCc1cc2c(cc3c(=O)n(CC(=O)N4CCN(c5cc(Cl)ccc5C)CC4)nc(CC)n32)s1`: the Potency entry was “inactive”. Consider `CCN(C(=O)c1sc2cc(OC)ccc2c1Cl)c1ccccc1`, for which the Potency result is “inactive”. In the case of `CCOC(=O)c1nnn(CC(=O)NC(=O)Nc2ccccc2F)c1C(=O)OCC` it was “inactive”; in that of `Cn1c(=O)c2c(nc(Oc3ccc(C#N)cc3)n2Cc2ccc(Cl)cc2Cl)n(C)c1=O`, “inactive”; in that of `COc1cc(CN(CC2CCCO2)C(=O)c2ccccc2F)cc(OC)c1OC` (stereo not given), “inactive”. Regarding `Cc1ccc(C)c(Oc2c(C(F)(F)F)oc3c(CN4CCN(C)CC4)c(O)ccc3c2=O)c1`, the Potency result was “inactive”. As to `Cc1nc(N2CCOCC2)c2c(C(=O)NCc3cccc(Cl)c3)c(C)oc2n1`, the Potency result was “inactive”. For the compound `O=C(Nc1ccccc1Cl)N1CCC(CN2CCCC2)CC1`, the Potency entry was “inactive”. On to `COc1ccc(CCNC(=O)c2cc3cccc4c3n2CC(C)S4)c(OC)c1OC` (stereo not given), for which the Potency result was “inactive”. The value for `Oc1ccc(-c2nc3ccc(Cl)cn3c2Nc2ccc3c(c2)OCO3)cc1` was “inactive”; that for `COc1ccc(S(=O)(=O)N2CCN(c3ccc(F)cc3)CC2)cc1-c1noc(C)n1` was “inactive”; that for `O=C(NCc1ccccc1Cl)C1CCN(c2ncnc3c2nc2n3CCCCC2)CC1` was “inactive”. Consider `Cc1ccc(S(=O)(=O)NC2(C(F)(F)F)NC(=O)N(CCc3ccccc3)C2=O)cc1` (stereo not given), for which the Potency result was “inactive”. In the case of `COc1ccc(CC(=O)Nc2nnc3n2CCS3)cc1OC` it was “inactive”; in that of `COc1cccc(C2C(C(=O)Nc3ccc(C)cc3C)=C(C)Nc3c(C(=O)Nc4ccccc4)cnn32)c1` (stereo not given), “inactive”; in that of `Cc1ccc(-c2nc3ccccn3c2Nc2c(C)cccc2C)o1`, “inactive”. Regarding `Cc1cc(C)cc(OCC(=O)Nc2nc(-c3ccc(F)cc3)ns2)c1`, the Potency entry was “inactive”. The value for `Cc1cccc(NC(=O)Cn2c(C(F)(F)F)nc3ccccc32)c1C` was “inactive”; that for `COc1cccc(-c2cc(C(=O)Nc3ccc(C)cc3)[nH]n2)c1` was “inactive”. `COC(=O)c1ccc(NC(=O)CCc2c(C)nc3c(c(C)nn3-c3ccc(C)cc3)c2C)cc1`: the Potency result is “inactive”.

As for `CCCn1c2ccccc2c2cnn(CC(=O)N(C)c3ccccc3CC)c(=O)c21`, the Potency entry is “inactive”. Turning to `CN1C(=O)c2ccccc2Sc2ccc(NC(=O)Cc3ccc(Cl)cc3)cc21`, the Potency result is “inactive”.
